# Data published in PubChem BioAssay (NCI).
# Compounds without any hit were thinned out: in the full panel of roughly 83,000, 20% have a hit.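 Interpretation: 100, growth as untreated; towards 0, rising growth inhibition; 0, no net growth; 0 to -100, cell death. Compounds scoring below 10 were considered active.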 Values without a mark were called inactive. The source made the active and inactive calls.
# Legend:
# Assay in all cases: NCI-60 one-dose screen, 48 h (100 = growth as untreated, 0 = no growth, -100 = all killed)
# Details in all cases: 10 µM unless noted
# [1] = system: SK-MEL-2 melanoma
# [2] = system: EKVX NSCLC
# [3] = system: SN12C renal
# [4] = system: UO-31 renal
# [5] = system: TK-10 renal
# [6] = system: ACHN renal
# [7] = system: CAKI-1 renal
# [8] = system: A498 renal
# [9] = system: CCRF-CEM leukemia
# [10] = system: RPMI-8226 leukemia
# [11] = system: OVCAR-8 ovarian
# [12] = system: OVCAR-5 ovarian
# [13] = system: OVCAR-4 ovarian
# [14] = system: SK-OV-3 ovarian
# [15] = system: IGROV1 ovarian
# [16] = system: OVCAR-3 ovarian
# [17] = system: HS 578T breast
# [18] = system: NCI/ADR-RES ovarian
# [19] = system: MOLT-4 leukemia
# [20] = system: SR leukemia
Compound,growth [1],growth [2],growth [3],growth [4],growth [5],growth [6],growth [7],growth [8],growth [9] [%],growth [10],growth [11],growth [12],growth [13],growth [14] [%],growth [15],growth [16],growth [17],growth [18],growth [19],growth [20]
C/C=C/C1OCC(CC)C(CCC)O1 (stereo not given),102%,105%,99.5%,81.1%,101%,110%,99.9%,91.7%,85.4,94.5%,103%,98.7%,110%,108,104%,106%,107%,108%,–,–
C=C1C(=O)C2CCC1C2 (stereo not given),101%,109%,104%,82.2%,109%,112%,101%,93.7%,–,106%,109%,101%,111%,105,111%,95.2%,73.7%,105%,94.7%,96.7%
O=S(Cc1ccccc1)/C(=C/NC(=S)Nc1cc(Cl)ccc1Cl)c1ccccc1 (stereo not given),101%,99.3%,98.5%,83.9%,107%,99.9%,97.1%,101%,99.6,102%,113%,100%,105%,101,95.8%,110%,102%,105%,–,–
Nc1nc(N)nc(N2CCCCC2)n1,100%,107%,102%,87.4%,91.6%,110%,104%,89.6%,–,101%,105%,102%,–,106,96%,105%,97.3%,110%,107%,97.9%
C=C1C(=O)C2CCN1CC2,105%,103%,101%,89.1%,99.9%,86.8%,92%,97.6%,–,93.8%,110%,–,–,105,122%,85.2%,101%,104%,78.2%,26.1%
CCCCCCCCCCCCCCCCCCSC(=N)N,97.6%,88.3%,65.6%,43.2%,65.5%,69.9%,79.4%,84.7%,–,61.7%,86.9%,–,76.1%,83.3,70.5%,89.5%,100%,81%,26.2%,-13.5% (active)
CN(C)c1ccc2nc3ccc(=[N+](C)C)cc-3oc2c1,58.1%,29.8%,-39.7% (active),65.1%,70%,70.5%,70.3%,94.8%,–,45.6%,8.48% (active),-12.3% (active),-76% (active),61.3,5.34% (active),-10.6% (active),101%,66.3%,4.76% (active),60.3%
COC1=C(OC)C(=O)C(SC/C=C(\C)CCCC(C)CCCC(C)CCCC(C)C)=CC1=O (stereo not given),-11.3% (active),27.6%,15.4%,-3.97% (active),56%,20.6%,102%,16.8%,–,–,18.7%,25.7%,27.9%,45.4,-9.75% (active),13.6%,63.6%,11.6%,10.4%,–
NNC(=O)N/N=C1\C(=O)N(c2nccs2)C(=O)C(=O)C1c1nc2ccccc2s1 (stereo not given),98.4%,84.8%,96%,75.5%,114%,109%,96.7%,98.3%,–,–,95%,102%,105%,103,93.2%,102%,96.2%,103%,–,–
Cc1cccc(-[n+]2noc(N)n2)c1,145%,67.9%,95.7%,49.7%,124%,46.1%,59.6%,113%,–,68.5%,100%,99.2%,84%,86.3,–,77%,129%,84.8%,–,–
O=C(O)c1ccc(OCc2ccccc2)cc1,101%,110%,98.2%,89.6%,96.7%,94.3%,92.7%,–,104,97.5%,97.9%,93.5%,102%,98.8,91.1%,118%,96%,104%,98%,99.8%
O=C(NCc1ccccc1)/C(=C/c1ccccc1)NC(=O)c1ccccc1,102%,103%,100%,92%,108%,104%,103%,90.9%,94.4,96.5%,–,123%,115%,102,104%,117%,99.2%,104%,–,–
C=C1CC2(OC1=O)C(=O)N(C)c1ccc(I)cc12 (stereo not given),-73.1% (active),-46.4% (active),-12% (active),-66% (active),-80.9% (active),-84.5% (active),-91.3% (active),-13.6% (active),–,-60% (active),-8.98% (active),-10.3% (active),-87.6% (active),67.6,-66.9% (active),-96.9% (active),-5.25% (active),-66% (active),-50.1% (active),–
Cc1cccc(C)c1NC(=S)/N=C\c1c(O)[nH]c(=O)[nH]c1=O,103%,77.3%,98.5%,89.5%,106%,102%,96.5%,103%,98.9,98.3%,108%,109%,104%,94,101%,111%,92%,108%,–,–
CC(C)N(C(=O)c1ccccc1)C(C)C,114%,104%,107%,104%,98.2%,108%,98.5%,86.6%,–,105%,111%,96.3%,109%,114,116%,108%,108%,115%,111%,110%
CCCCCCCCCCCCSC1=C(Cl)C(=O)C(OC)=C(OC)C1=O,39.3%,37.9%,24.5%,32.9%,43.7%,27.7%,70.8%,77.4%,–,–,28.7%,80%,38.8%,79.9,5.92% (active),38.8%,67.3%,34.9%,-4.73% (active),–
CC(=O)Nc1ccc(/C=C2\SC(=S)N(/C=C(\C(C)=O)C(N)=O)C2=O)cc1,87.7%,94.2%,95.5%,68.4%,97.4%,97.8%,98.3%,101%,91.1,83.9%,92.8%,98.7%,99.4%,86.9,105%,105%,95.7%,100%,–,–
C=COC(=O)CCOCC(CC)CCCC (stereo not given),96.9%,110%,104%,79.5%,103%,106%,96.5%,91.9%,–,53.2%,–,103%,96.2%,113,105%,98%,105%,105%,93.9%,99.2%
